Assay results published in PubChem BioAssay (NCATS).
Records with an inconclusive call do not appear. The source made the active and inactive calls. Unless noted, the call rests on the fitted dose curve; in most records, active means well fitted curve in the direction sought with a large enough effect; inconclusive means small, poorly fitted or top-dose-only effect, or another doubt; inactive means no such curve, though single readings can be large; an effect the other way counts as inactive or inconclusive.

Experiments:
[1] = target: Lysosomal acid glucosylceramidase (Homo sapiens) (UniProt P04062); assay: Glucocerebrosidase-p2 (AID 348; in the data active means potency below about 10 µM; further: potency means the concentration at half of the fitted maximal effect); settings: purified GBA, blue fluorogenic substrate, 40 min
Chain of Lysosomal acid glucosylceramidase (Homo sapiens) (P04062 whole entry, looked up): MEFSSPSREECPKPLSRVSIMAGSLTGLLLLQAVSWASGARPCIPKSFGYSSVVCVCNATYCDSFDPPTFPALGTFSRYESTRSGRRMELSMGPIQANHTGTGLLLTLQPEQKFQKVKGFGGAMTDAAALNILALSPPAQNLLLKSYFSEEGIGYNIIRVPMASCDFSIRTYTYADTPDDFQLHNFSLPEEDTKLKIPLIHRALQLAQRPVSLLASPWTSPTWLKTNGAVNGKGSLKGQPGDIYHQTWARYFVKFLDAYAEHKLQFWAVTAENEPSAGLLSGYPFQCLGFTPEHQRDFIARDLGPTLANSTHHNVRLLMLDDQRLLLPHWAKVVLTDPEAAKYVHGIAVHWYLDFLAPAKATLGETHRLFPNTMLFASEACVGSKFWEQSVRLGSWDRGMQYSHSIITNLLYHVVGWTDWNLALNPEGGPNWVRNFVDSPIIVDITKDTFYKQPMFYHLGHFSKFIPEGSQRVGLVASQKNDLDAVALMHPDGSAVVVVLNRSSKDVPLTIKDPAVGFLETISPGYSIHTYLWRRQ
Method in brief: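 Normal human glucocerebrosidase (0.2 nM) with blue fluorogenic substrate (80 uM final) in citrate/phosphate pH 5.9 with 10mM sodium taurocholate, 0.01% tween-20; 40 min RT, NaOH/glycine stop; fluorescence Ex 365/Em 440; AC50 from a titration from 0.6 nM upwards.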

[2] = target: Cytochrome P450 1A2 (Homo sapiens) (UniProt P05177); assay: p450-cyp1a2 (AID 410; calls by dose curve; further: potency means the concentration at half of the fitted maximal effect;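 on activity change, negative = inhibition: -100% = full effect of reference inhibitor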); settings: recombinant CYP1A2, luciferin-ME demethylation, luminescence; series mostly up to 57 µM
Chain of Cytochrome P450 1A2 (Homo sapiens) (P05177 whole entry, looked up): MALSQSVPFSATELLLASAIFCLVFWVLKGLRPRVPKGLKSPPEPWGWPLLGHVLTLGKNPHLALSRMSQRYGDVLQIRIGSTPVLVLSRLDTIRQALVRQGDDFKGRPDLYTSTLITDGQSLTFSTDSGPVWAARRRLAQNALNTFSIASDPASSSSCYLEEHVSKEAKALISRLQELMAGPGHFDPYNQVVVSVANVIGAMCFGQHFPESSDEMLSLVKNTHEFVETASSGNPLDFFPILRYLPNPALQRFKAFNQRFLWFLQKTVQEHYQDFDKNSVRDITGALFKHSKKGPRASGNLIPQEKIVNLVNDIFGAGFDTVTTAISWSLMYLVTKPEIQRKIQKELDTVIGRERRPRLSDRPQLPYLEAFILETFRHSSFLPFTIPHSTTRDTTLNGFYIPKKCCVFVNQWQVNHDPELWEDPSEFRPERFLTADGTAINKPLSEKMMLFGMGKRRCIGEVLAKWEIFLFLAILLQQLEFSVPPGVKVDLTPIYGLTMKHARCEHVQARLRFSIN
Method in brief: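 O-Demethylation of luciferin 6' methyl ether by human CYP1A2 is monitored as luciferase luminescence. Substrate sits at Km (100uM); enzyme is 20nM. Values are scaled to 57 uM furafylline as maximal inhibition.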

[3] = target: Glucocorticoid receptor (Homo sapiens) (UniProt P04150); assay: GR-GFP Redistribution (AID 450;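 active means compounds whose dose series gives a full or clear partial fitted curve of increased nuclear translocation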; further: potency means the concentration at half of the fitted maximal effect); settings: U2OS GR-GFP nuclear translocation, laser cytometry, 2 h
[4] = target: Glucocorticoid receptor (Homo sapiens) (UniProt P04150); assay: GR-EFC Redistribution (AID 451; calls by dose curve; further: potency means the concentration at half of the fitted maximal effect); settings: CHO-K1 GR-EFC translocation, beta-gal luminescence, 2 h
Method in brief: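 CHO-K1 cells stably expressing nuclear-localized β-gal enzyme acceptor and GR fused C-terminally to the enzyme donor fragment; ligand-driven nuclear translocation restores β-gal by complementation. Compounds titrated up to 46 uM final, 2 h at 37 °C; luminescence read.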

[5] = target: 3',5'-cyclic-AMP phosphodiesterase 4B (Homo sapiens) (UniProt Q07343); assay: qHTS Assay for Inhibitors of PDE-IV (AID 607; active means well fitted activation curve with a large enough effect in the main read-out, with a control signal flat, not every such curve was filed as active; further: % of control where 0% means no effect); settings: HEK293 ACTOne CNG channel cells, membrane potential fluorescence; series mostly up to 22.9 µM
Chain of 3',5'-cyclic-AMP phosphodiesterase 4B (Homo sapiens) (Q07343 whole entry, looked up): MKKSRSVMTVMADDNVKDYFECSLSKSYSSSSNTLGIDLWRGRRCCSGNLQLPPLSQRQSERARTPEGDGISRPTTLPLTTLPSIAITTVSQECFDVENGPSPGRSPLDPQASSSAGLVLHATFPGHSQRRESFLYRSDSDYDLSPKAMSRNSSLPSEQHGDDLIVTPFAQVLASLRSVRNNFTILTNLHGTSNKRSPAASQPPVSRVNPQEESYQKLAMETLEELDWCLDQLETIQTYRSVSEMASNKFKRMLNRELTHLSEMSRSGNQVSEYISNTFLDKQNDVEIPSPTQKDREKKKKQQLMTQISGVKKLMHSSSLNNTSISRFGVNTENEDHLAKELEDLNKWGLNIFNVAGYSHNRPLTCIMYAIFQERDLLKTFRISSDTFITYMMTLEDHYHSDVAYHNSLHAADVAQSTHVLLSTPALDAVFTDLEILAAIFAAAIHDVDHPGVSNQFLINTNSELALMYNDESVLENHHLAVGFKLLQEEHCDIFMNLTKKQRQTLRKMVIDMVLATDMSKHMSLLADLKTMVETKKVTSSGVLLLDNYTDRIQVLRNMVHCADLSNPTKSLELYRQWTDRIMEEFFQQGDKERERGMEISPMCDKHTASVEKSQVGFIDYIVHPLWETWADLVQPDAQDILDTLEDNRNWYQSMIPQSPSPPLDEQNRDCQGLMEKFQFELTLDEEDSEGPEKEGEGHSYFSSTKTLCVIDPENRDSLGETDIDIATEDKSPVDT
Method in brief: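 HEK293 ACTOne cells with CNG channel (1000/well), endogenous PDE4; membrane potential dye, compounds up to 22.9 uM final. Fluorescence Ex 535/Em 590; RO 20-1724 (100 uM final) as reference.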

[6] = target: Cytochrome P450 3A4 (Homo sapiens) (UniProt P08684); assay: qHTS Assay for Activators of Cytochrome P450 3A4 (AID 885); settings: recombinant CYP3A4, Luciferin-PPXE luminescence, 60 min; series mostly up to 57.1 µM; further: nearly all actives have a fitted effect of over 65% in size
Method in brief: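 Human CYP3A4 dealkylates Luciferin-PPXE to luciferin, which luciferase detection converts to light. Substrate was at its KM (25uM), buffer 200mM KPO4, reaction 60 min at RT.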

[7] = qHTS Assay for Lipid Storage Modulators (AID 1519; calls by dose curve); settings: Drosophila S3 cells, BODIPY lipid droplet/cell ratio, laser cytometry, cells loaded with oleic acid; for activity change, negative = inhibition: at 57.5 µM (top of the series)
Method in brief: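 Cells seeded at 5,000 per well were treated with compounds over a concentration series and loaded with oleic acid (400 uM, as added). Lipid droplet fluorescence (488 nm excitation, 500-530 nm channel) was read by laser-scanning cytometry and normalized to 20 uM Triacsin C.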

[8] = target: Dual specificity protein kinase CLK4 (Homo sapiens) (UniProt Q9HAZ1); assay: qHTS Assay for Inhibitors of CDC-like Kinase 4 (Kinase-Glo Assay) (AID 1770); settings: recombinant Clk4, Kinase-Glo ATP depletion luminescence; series mostly up to 66.7 µM; further: on the % scale 0 is the no-effect control and ±100 the full control effect; nearly all actives have a fitted effect of over 65% in size
Chain of Dual specificity protein kinase CLK4 (Homo sapiens) (Q9HAZ1 whole entry, looked up): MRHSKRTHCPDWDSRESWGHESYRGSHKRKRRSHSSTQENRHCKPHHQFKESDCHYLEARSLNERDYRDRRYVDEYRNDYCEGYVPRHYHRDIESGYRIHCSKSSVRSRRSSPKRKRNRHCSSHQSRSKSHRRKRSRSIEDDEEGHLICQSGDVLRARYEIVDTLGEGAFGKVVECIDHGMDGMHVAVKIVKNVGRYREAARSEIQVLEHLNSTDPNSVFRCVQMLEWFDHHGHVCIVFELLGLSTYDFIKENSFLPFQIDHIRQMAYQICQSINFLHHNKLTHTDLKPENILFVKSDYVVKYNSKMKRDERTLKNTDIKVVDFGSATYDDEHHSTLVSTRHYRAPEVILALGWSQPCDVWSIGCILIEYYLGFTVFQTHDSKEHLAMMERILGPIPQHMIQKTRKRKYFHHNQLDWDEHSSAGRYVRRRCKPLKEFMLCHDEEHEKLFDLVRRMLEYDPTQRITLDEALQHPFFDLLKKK
Method in brief: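 Inhibition was judged from remaining ATP, measured by Ultra-Glo luciferase bioluminescence after Clk4 (25 nM) had acted on RS peptide at 1 uM ATP for 4.5 hours, room temperature.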

[9] = target: Dual specificity protein kinase CLK4 (Homo sapiens) (UniProt Q9HAZ1); assay: qHTS Assay for Inhibitors of CDC-like Kinase 4 (ADP-Glo Assay) (AID 1771); settings: recombinant CLK4, ADP-Glo luminescence; series mostly up to 80 µM; further: on the % scale 0 is the no-effect control and ±100 the full control effect; nearly all actives have a fitted effect of over 70% in size
Method in brief: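 Compounds are pin-transferred onto substrate mix (100 uM RS peptide, 1 uM ATP), then 25 nM Clk4 is added. After 1 hr at room temperature, ADP-Glo reagent runs 45 min, detection reagent 30 min, then luminescence is read.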

[10] = target: Dual specificity protein kinase CLK4 (Homo sapiens) (UniProt Q9HAZ1); assay: qHTS Assay for Inhibitors of CDC-like Kinase 4 (ADP-FP Assay) (AID 1795); settings: Transcreener ADP fluorescence polarization; series mostly up to 50 µM;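 further: recombinant human CLK4 phosphorylating RS repeat peptide at 1 µM ATP; on the % scale 0 is the no-effect control and ±100 the full control effect; nearly all actives have a fitted effect of over 60% in size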
Method in brief: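 Inhibition of ADP formation by 6.25 nM Clk4 is measured using 1 uM ATP and 100 uM RS repeat peptide over one hour. Produced ADP displaces a fluorescent tracer from antibody, lowering polarization.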

[11] = Primary qHTS for small molecule stabilizers of the endoplasmic reticulum resident proteome: Secreted ER Calcium Modulated Protein (SERCaMP) assay (AID 1508630); settings: SH-SY5Y GLuc-SERCaMP (Gaussia luciferase released on ER calcium loss) secretion, thapsigargin, luminescence; series mostly up to 38.4 µM; further: on the % scale 0 is the no-effect control and ±100 the full control effect
Method in brief: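 The SH-SY5Y reporter protocol was run at 3 concentrations up to 38.3 uM (primary) or 11 concentrations (follow-up): 16 h compound, 100 nM thapsigargin for 4 h, then extracellular luciferase luminescence.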

[12] = target: Rap guanine nucleotide exchange factor 3 (Homo sapiens) (UniProt O95398); assay: Confirmatory qHTS for antagonist of cAMP-regulated guanine nucleotide exchange factor 3 (EPAC1) (AID 1645880); settings: EPAC1 Rap1B-BODIPY-GDP exchange, fluorescence; series mostly up to 115 µM;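 further: plate controls were DMSO only for no effect and full effect of the ATA control for full effect; nearly all actives have a fitted effect of over 55% in size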
Chain of Rap guanine nucleotide exchange factor 3 (Homo sapiens) (O95398 whole entry, looked up): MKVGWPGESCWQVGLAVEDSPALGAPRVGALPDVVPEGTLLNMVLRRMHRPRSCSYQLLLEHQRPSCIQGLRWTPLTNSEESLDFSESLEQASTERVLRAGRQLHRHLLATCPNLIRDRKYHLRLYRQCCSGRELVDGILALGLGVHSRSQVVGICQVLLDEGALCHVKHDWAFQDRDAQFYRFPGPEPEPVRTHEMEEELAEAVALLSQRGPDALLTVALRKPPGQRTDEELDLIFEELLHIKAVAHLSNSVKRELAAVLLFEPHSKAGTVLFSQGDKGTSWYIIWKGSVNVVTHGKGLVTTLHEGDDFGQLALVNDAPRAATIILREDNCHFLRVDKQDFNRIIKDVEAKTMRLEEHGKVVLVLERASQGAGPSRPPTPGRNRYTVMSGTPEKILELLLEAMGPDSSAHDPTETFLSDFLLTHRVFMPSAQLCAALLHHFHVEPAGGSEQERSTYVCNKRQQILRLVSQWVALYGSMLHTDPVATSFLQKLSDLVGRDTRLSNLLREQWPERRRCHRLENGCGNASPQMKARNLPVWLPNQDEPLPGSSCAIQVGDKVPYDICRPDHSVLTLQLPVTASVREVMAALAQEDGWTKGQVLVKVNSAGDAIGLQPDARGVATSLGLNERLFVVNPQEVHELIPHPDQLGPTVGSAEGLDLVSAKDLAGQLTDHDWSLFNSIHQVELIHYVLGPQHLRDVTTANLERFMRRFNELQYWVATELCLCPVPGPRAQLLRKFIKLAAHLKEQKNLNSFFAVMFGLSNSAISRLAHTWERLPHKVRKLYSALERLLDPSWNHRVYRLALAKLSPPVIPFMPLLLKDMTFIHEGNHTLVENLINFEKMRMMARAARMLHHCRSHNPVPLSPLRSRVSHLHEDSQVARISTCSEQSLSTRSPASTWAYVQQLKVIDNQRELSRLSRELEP
Method in brief: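 Released BODIPY-GDP fluoresces less than Rap1-bound BODIPY-GDP; the signal is followed at 480/540 nm at 5-min intervals over 30 min, after 5 min at room temperature. Reactions contain 100 nM EPAC1, 250 nM RAP1B-BODIPY-GDP and 50 uM GDP; results are normalized to ATA and DMSO.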

[13] = target: Rap guanine nucleotide exchange factor 3 (Homo sapiens) (UniProt O95398); assay: Confirmatory qHTS for agonist of cAMP-regulated guanine nucleotide exchange factor 3 (EPAC1) (AID 1645881); settings: EPAC1 Rap1B BODIPY-GDP exchange fluorescence, 100% = cAMP control response; series mostly up to 154 µM;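 further: EPAC1 catalysed release of BODIPY-GDP from Rap1B seen as fluorescence loss; nearly all actives have a fitted effect of over 75% in size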
[14] = target: Rap guanine nucleotide exchange factor 4 (Homo sapiens) (UniProt Q8WZA2); assay: Confirmatory qHTS for antagonist of cAMP-regulated guanine nucleotide exchange factor 4 (EPAC2) (AID 1645885); settings: EPAC2 Rap1B-BODIPY-GDP exchange fluorescence, biochemical; series mostly up to 114 µM; further: nearly all actives have a fitted effect of over 25% in size; further: potency means the concentration at half of the fitted maximal effect
Chain of Rap guanine nucleotide exchange factor 4 (Homo sapiens) (Q8WZA2 whole entry, looked up): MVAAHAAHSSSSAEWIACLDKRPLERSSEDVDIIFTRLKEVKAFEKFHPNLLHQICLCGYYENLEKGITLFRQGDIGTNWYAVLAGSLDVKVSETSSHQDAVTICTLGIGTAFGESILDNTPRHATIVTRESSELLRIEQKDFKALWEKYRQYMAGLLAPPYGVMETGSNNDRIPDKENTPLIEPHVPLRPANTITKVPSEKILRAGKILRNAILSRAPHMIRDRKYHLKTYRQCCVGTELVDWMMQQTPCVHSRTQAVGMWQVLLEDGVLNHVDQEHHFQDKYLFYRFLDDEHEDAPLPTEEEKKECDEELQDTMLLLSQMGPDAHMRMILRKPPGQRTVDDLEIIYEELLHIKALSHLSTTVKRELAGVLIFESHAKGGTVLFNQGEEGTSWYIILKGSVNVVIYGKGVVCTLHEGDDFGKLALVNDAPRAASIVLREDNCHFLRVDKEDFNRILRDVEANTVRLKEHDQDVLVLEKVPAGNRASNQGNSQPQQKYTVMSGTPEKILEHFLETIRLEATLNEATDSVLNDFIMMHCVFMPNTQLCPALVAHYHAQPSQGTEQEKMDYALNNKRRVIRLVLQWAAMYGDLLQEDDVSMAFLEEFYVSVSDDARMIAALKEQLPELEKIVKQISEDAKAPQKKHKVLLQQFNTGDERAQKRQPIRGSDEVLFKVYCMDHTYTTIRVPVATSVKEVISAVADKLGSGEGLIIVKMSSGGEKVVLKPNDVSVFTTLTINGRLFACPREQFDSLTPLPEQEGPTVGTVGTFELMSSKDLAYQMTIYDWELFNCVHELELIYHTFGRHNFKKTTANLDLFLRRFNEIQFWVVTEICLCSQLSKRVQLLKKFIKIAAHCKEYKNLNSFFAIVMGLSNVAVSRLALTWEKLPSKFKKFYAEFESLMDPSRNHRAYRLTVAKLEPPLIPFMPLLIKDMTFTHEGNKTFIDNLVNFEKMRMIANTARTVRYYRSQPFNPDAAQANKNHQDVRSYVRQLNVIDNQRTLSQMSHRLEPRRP

[15] = AP1 Signaling Pathway (AID 357; active means well fitted curve in either direction with a large enough effect, not every such curve was filed as active; further: on the % scale 0 is the no-effect control and ±100 the full control effect); settings: ME-180 AP-1-bla reporter, EGF-induced, beta-lactamase ratio, 5 h; at 7.69 µM (top of the series) unless noted
Method in brief: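 AP-1-bla ME-180 cells with beta-lactamase reporter under AP-1 response element, stimulated with EC50 EGF; compounds titrated, 5 hours at 37 degrees Celsius. CCF4 read at 460/530 nm ratio; positive and negative modulators judged by AC50.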

[16] = NFAT Signaling Pathway (AID 444; active means well fitted curve in either direction with a large enough effect, not every such curve was filed as active;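 further: carbachol stimulus at about its EC50 of 1 µM final; on the % scale 0 is the no-effect control and ±100 the full control effect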); settings: Jurkat NFAT-bla M1, carbachol, beta-lactamase ratio, 5 h; at 7.69 µM (top of the series) unless noted
Method in brief: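 Jurkat cells carrying an NFAT-driven β-lactamase reporter and co-transfected muscarinic M1 receptor were treated with compound plus carbachol (1 uM final, an EC50 level) for 5 h at 37 °C. CCF4 loading followed for 1 h at RT; 460/530 nm ratio gave %activity.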

[17] = Stat Signaling Pathway (AID 446; active means well fitted curve in either direction with a large enough effect, not every such curve was filed as active;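 further: ME-180 cervical cancer cells given 40 pM IL-6 alongside compound; SIE-controlled beta-lactamase reporter measured as 460/530 nm FRET emission ratio; on the % scale 0 is the no-effect control and ±100 the full control effect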); settings: ME-180 (cervical carcinoma) SIE beta-lactamase reporter, IL-6 stimulated, 5 h; at 7.69 µM (top of the series) unless noted
Method in brief: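 Normalization used AC90 stimulation (300 pM IL-6) and AC90 inhibition (125 nM pan-JAK inhibitor at 40 pM IL-6). The underlying signal is SIE-driven beta-lactamase in ME-180 cells after 5 h IL-6 exposure with compound.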

[18] = target: Mitogen-activated protein kinase 10 (Mus musculus) (UniProt Q61831); assay: JNK3 AlphaScreen Assay (AID 530; active means well fitted curve in either direction with a large enough effect, not every such curve was filed as active); settings: JNK3 lysate, c-Jun phosphorylation; series mostly up to 57.1 µM
Method in brief: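 Phosphorylation of biotinylated GST-cJun(1-79) at Ser73 is measured by AlphaScreen proximity luminescence. Enzyme is JNK3 in HepG2 lysates activated with interleukin-1beta and tumor necrosis factor alpha; ATP is 10 uM final.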

[19] = target: Ubiquitin carboxyl-terminal hydrolase 1 (Homo sapiens) (UniProt O94782); assay: Inhibitors of USP1/UAF1: Pilot qHTS (AID 504865); settings: purified USP1/UAF1, Ub-rhodamine cleavage fluorescence; series mostly up to 54.9 µM;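 further: rhodamine fluorescence freed from ubiquitin-rhodamine substrate followed over time; top concentration of the series differs between compounds; on the % scale 0 is the no-effect control and ±100 the full control effect; nearly all actives have a fitted effect of over 35% in size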
Chain of Ubiquitin carboxyl-terminal hydrolase 1 (Homo sapiens) (O94782 whole entry, looked up): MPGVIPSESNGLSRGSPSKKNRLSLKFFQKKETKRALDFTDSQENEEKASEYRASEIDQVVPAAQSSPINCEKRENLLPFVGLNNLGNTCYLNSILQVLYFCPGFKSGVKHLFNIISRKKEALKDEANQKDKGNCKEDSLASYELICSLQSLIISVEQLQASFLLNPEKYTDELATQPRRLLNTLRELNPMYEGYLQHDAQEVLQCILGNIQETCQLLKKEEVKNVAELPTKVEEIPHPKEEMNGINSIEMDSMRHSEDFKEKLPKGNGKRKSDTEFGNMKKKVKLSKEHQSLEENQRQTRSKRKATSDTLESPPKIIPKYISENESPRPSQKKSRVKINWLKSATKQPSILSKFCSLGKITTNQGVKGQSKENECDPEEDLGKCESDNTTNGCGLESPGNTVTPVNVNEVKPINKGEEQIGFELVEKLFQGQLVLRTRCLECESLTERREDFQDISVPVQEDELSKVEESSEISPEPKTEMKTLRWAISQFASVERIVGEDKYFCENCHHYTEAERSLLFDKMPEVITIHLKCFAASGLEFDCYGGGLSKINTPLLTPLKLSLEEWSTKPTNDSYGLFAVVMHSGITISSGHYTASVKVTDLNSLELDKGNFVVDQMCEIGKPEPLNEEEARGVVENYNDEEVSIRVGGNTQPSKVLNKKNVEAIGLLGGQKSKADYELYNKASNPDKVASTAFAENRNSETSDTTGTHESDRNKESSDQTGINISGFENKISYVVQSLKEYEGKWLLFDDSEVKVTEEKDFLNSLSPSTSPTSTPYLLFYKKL
Method in brief: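 Kinetic fluorescence assay: 1nM USP1/UAF1, 15 min compound preincubation, then 150nM Ub-Rho; 480/540 nm.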

[20] = target: Rap guanine nucleotide exchange factor 4 (Homo sapiens) (UniProt Q8WZA2); assay: Confirmatory qHTS for agonist of cAMP-regulated guanine nucleotide exchange factor 4 (EPAC2) (AID 1645884); settings: EPAC2 GEF activity, Rap1B-BODIPY-GDP fluorescence, percent relative to cAMP agonist control; series mostly up to 154 µM;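 further: nucleotide exchange releases bodipy-GDP from Rap1 and this lowers its fluorescence; on the % scale 0 is the no-effect control and ±100 the full control effect; nearly all actives have a fitted effect of over 65% in size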
[21] = measured here: cell count channel max response
[22] = measured here: lipid channel max response

Q: With `COc1cccc(Cn2c(=O)c(-c3cn(C)c4ccccc34)nc3cnc(N4CCNCC4)nc32)c1` as the compound, how does the Potency [1] read?
A: > 11.4 µM (inactive)

Q: What about the Potency [2] of the same compound?
A: 15.8 µM (active)

Q: And the Potency [3]?
A: > 9.22 µM (inactive)

Q: And the Potency [4]?
A: > 46 µM (inactive)

Q: What about the Potency [5] of the same compound?
A: inactive

Q: What about the Potency [6] of the same compound?
A: inactive

Q: What about the activity change, negative = inhibition [7] of the same compound?
A: 5.92% (inactive)

Q: What about the max response [7, 21] of the same compound?
A: 13.9%

Q: What about the max response [7, 22] of the same compound?
A: 20.8%

Q: What about the Potency [8] of the same compound?
A: inactive

Q: What about the Potency [9] of the same compound?
A: inactive

Q: What about the Potency [10] of the same compound?
A: inactive

Q: What about the Potency [11] of the same compound?
A: inactive

Q: And the Potency [12]?
A: inactive

Q: What about the outcome [13] of the same compound?
A: inactive

Q: And the Potency [14]?
A: inactive

Q: Which results are given for `COc1cccc(Nc2ncc3nc(-c4ccc(F)cc4)c(=O)n(C)c3n2)c1`?
A: Potency [1]: > 11.4 µM (inactive); activity change, negative = inhibition [15]: -6.29% (inactive); Potency [2]: 3.16 µM (active); activity change, negative = inhibition [16]: -16.4% (inactive); activity, negative = inhibition [17]: -6.63% (inactive); Potency [3]: > 9.22 µM (inactive); Potency [4]: > 46 µM (inactive); outcome [18]: inactive; Potency [5]: inactive; activity change, negative = inhibition [7]: 5.16% (inactive); max response [7, 21]: 19%; max response [7, 22]: 25.1%; Potency [8]: inactive; Potency [9]: inactive; Potency [10]: inactive; Potency [19]: inactive; Potency [11]: inactive

Q: What does the source list for `O=C(c1cccc(F)c1)N1CCC2(CCN(Cc3cc(C(F)(F)F)cc(C(F)(F)F)c3)CC2)CC1`?
A: Potency [1]: > 11.4 µM (inactive); Potency [2]: inactive; activity, negative = inhibition [17]: 9.15% (inactive); Potency [4]: > 46 µM (inactive); outcome [18]: inactive; Potency [5]: inactive; activity change, negative = inhibition [7]: 1.43% (inactive); max response [7, 21]: 10.5%; max response [7, 22]: 12.9%; Potency [11]: inactive; outcome [13]: inactive; outcome [20]: inactive; Potency [14]: 39.3 µM (active)

Q: Which results are given for `CC(=O)NCCNc1cc(-c2ccccc2CN(C)C)ncn1`?
A: Potency [1]: > 11.4 µM (inactive); activity change, negative = inhibition [15]: 3.33% (inactive); Potency [2]: inactive; activity change, negative = inhibition [16]: -5.44% (inactive); activity, negative = inhibition [17]: 2.18% (inactive); Potency [3]: > 46 µM (inactive); Potency [4]: > 46 µM (inactive); outcome [18]: inactive; Potency [5]: inactive; activity change, negative = inhibition [7]: -0.819% (inactive); max response [7, 21]: 11.1%; max response [7, 22]: 8.32%; Potency [8]: inactive; Potency [9]: inactive; Potency [10]: inactive; Potency [19]: inactive; Potency [11]: inactive

Q: For `O=c1c(-c2ccccc2)nc2cnc(N3CCOCC3)nc2n1C1CC1`, which Potency [1] is on record?
A: > 11.4 µM (inactive)

Q: What about the activity change, negative = inhibition [15] of the same compound?
A: -9.27% (inactive)

Q: What about the Potency [2] of the same compound?
A: 3.16 µM (active)

Q: And the activity change, negative = inhibition [16]?
A: -1.33% (inactive)

Q: What about the activity, negative = inhibition [17] of the same compound?
A: -7.68% (inactive)

Q: And the Potency [3]?
A: > 9.22 µM (inactive)

Q: What about the Potency [4] of the same compound?
A: > 46 µM (inactive)

Q: What about the outcome [18] of the same compound?
A: inactive

Q: And the Potency [5]?
A: inactive

Q: And the activity change, negative = inhibition [7]?
A: -1.42% (inactive)

Q: What about the max response [7, 21] of the same compound?
A: 1.76%

Q: What about the max response [7, 22] of the same compound?
A: -1.06%

Q: What about the Potency [8] of the same compound?
A: inactive

Q: What about the Potency [9] of the same compound?
A: inactive

Q: What about the Potency [10] of the same compound?
A: inactive

Q: What about the Potency [19] of the same compound?
A: inactive

Q: What about the Potency [11] of the same compound?
A: inactive
